Our source for the outcome and Potency values is PubChem BioAssay (Tox21).

Active and inactive are the calls of the source. Unless noted, the call rests on the fitted dose curve; in most records, active means well fitted curve in the direction sought with a large enough effect in the repeat runs; inconclusive means weak or mixed curves; inactive means no such curve, though single readings can be large; an effect the other way counts as inactive or inconclusive.

A short description of test [1]: qHTS assay to identify small molecule antagonists of the glucocorticoid receptor (GR) signaling pathway - cell viability counter screen (AID 720693). Further: nearly all actives have a fitted effect of over 55% in size. Conditions: GR-bla HeLa viability, CellTiter-Glo luminescence, 18 h, with 5 nM dexamethasone present; series mostly up to 58.5 µM.
The nature of test [2]: qHTS assay for identifying genotoxic compounds that show differential cytotoxicity against isogenic chicken DT40 cell lines with known DNA damage response pathways - wild type cell line (AID 743012). Further: nearly all actives have a fitted effect of over 60% in size. Further: potency means the concentration at half of the fitted maximal effect. Conditions: DT40 wild type chicken cells viability, CellTiter-Glo, 40 h; series mostly up to 68.4 µM. The gist of the method: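 Wild type DT40, 300 cells/well, ~0.5 h settle at 37 C/5% CO2; compounds in DMSO added by pintool; 40 h at 37 C/5% CO2; CellTiter-Glo, 30 min RT; luminescence.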
A general note: Quantitative high-throughput screening tests each substance at several concentrations.

A short description of test [3]: qHTS assay for identifying genotoxic compounds that show differential cytotoxicity against isogenic chicken DT40 cell lines with known DNA damage response pathways - Rad54/Ku70 mutant cell line (AID 743015). Further: nearly all actives have a fitted effect of over 60% in size. Conditions: DT40 Rad54/Ku70 mutant viability, CellTiter-Glo, 40 h; series mostly up to 66.8 µM.
Test [4] is described as follows: qHTS assay to identify small molecule antagonists of the androgen receptor (AR) signaling pathway - cell viability counter screen (AID 743033; further: nearly all actives have a fitted effect of over 45% in size). The settings on record: AR-bla HEK293 viability, CellTiter-Glo luminescence, 16 h; series mostly up to 58.5 µM.
A short description of test [5]: qHTS assay to identify small molecule antagonists of the androgen receptor (AR) signaling pathway using the MDA cell line - cell viability counter screen (AID 743041; further: nearly all actives have a fitted effect of over 45% in size). Conditions: MDA-kb2 viability, CellTiter-Fluor, 16 h, cells co-treated with R1881 androgen agonist; series mostly up to 70.3 µM. Summed up: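 Viability counter screen run alongside the AR antagonist reporter: cells seeded 5 h before compound, R1881 added, 16 h incubation at 37C without CO2, fluorescent CellTiter-Fluor signal quantified.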

The nature of test [6]: qHTS assay to identify small molecule antagonists of the thyroid receptor (TR) signaling pathway - cell viability counter screen (AID 743064). Further: nearly all actives have a fitted effect of over 50% in size. Conditions: GH3.TRE-Luc viability, CellTiter-Fluor, 24 h; series mostly up to 70.3 µM. The gist of the method: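 Viability of T3-stimulated (1 nM final) GH3.TRE-Luc cells is measured by CellTiter-Fluor fluorescence after 23.5 h compound exposure at 37 °C plus 30 min reagent incubation.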

Test [7] can be described thus: qHTS assay to identify small molecule antagonists of the thyroid receptor (TR) signaling pathway (AID 743065). Further: nearly all actives have a fitted effect of over 55% in size. Further: potency means the concentration at half of the fitted maximal effect. Conditions: GH3.TRE-Luc, T3-stimulated luciferase inhibition, 23.5 h; series mostly up to 70.3 µM. Summed up: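 GH3.TRE-Luc rat pituitary cells carrying two TR response elements driving luciferase were plated for 4 h, given compound plus 1 nM T3 (final), and incubated 23.5 h at 37 C. ONE-Glo luminescence measured reporter inhibition; CellTiter-Fluor fluorescence tracked cytotoxicity.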

Test [8] has as its system thyroid hormone receptor (rat, GH3 cells). Kind of test: qHTS assay to identify small molecule agonists of the thyroid receptor (TR) signaling pathway (AID 743066; calls by dose curve). Conditions: GH3.TRE-Luc cells, TR agonist luciferase, 24 h; series mostly up to 83.9 µM.
In test [9] the target is Estrogen receptor (Homo sapiens) (UniProt P03372). Put plainly: qHTS assay to identify small molecule antagonists of the estrogen receptor alpha (ER-alpha) signaling pathway (AID 743069; active means well fitted curve in the direction sought with a large enough effect in the signal ratio in the repeat runs, not every such curve was filed as active; inconclusive means weak or mixed curves, or effect the other way; inactive means no such curve, though single readings can be large or run the other way; the % refers to the signal ratio; further: potency means the concentration at half of the fitted maximal effect). Conditions: HEK293 ER-alpha-UAS-bla, beta-lactamase ratio, antagonist mode; series mostly up to 69.4 µM. Summed up: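 Estradiol-stimulated ER-alpha-UAS-bla HEK293 cells, 18 hr compound exposure at 37C. LiveBLAzer B/G substrate, 2 hr RT, fluorescence read.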

A short description of test [10]: qHTS assay to identify small molecule antagonists of the estrogen receptor alpha (ER-alpha) signaling pathway - cell viability counter screen (AID 743074; calls by dose curve;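 further: HEK293 cells carrying ER-alpha-UAS-bla reporter stimulated with 17beta-estradiol; nearly all actives have a fitted effect of over 45% in size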). The settings on record: ERalpha-bla HEK293 viability, CellTiter-Glo luminescence, 18 h; series mostly up to 69.4 µM.
Test [11] deals with Estrogen receptor (Homo sapiens) (UniProt P03372). Kind of test: qHTS assay to identify small molecule agonists of the estrogen receptor alpha (ER-alpha) signaling pathway (AID 743075; calls by dose curve;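 further: HEK293 GripTite cells with ER-alpha and UAS-driven beta-lactamase reporter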). Conditions: HEK293 ER-alpha-UAS-bla, beta-lactamase FRET ratio, 18 h; series mostly up to 70.1 µM.
Test [12] shares this target. Put plainly: qHTS assay to identify small molecule agonists of the estrogen receptor alpha (ER-alpha) signaling pathway using the BG1 cell line (AID 743079). Further: nearly all actives have a fitted effect of over 20% in size. Further: potency means the concentration at half of the fitted maximal effect. The settings on record: BG1Luc4E2 cells, ERE-luciferase agonist, 22 h; series mostly up to 70.3 µM.
Test [13] can be described thus: qHTS assay to identify small molecule antagonists of the estrogen receptor alpha (ER-alpha) signaling pathway using the BG1 cell line (AID 743080; calls by dose curve;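 further: BG1 cells stimulated with 17beta-estradiol alongside compound; nearly all actives have a fitted effect of over 25% in size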). Conditions: BG1Luc4E2 ERE-luciferase antagonist mode, luminescence; series mostly up to 70.3 µM. The gist of the method: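 After 5 days in phenol-red-free 10% charcoal-stripped FBS medium, BG1-Luc-4E2 cells were seeded, left 24 h at 37 C, co-treated with compounds and 17beta-estradiol for 21.5 h, then assayed for viability and luciferase.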

Test [14] in a line: qHTS assay to identify small molecule antagonists of the estrogen receptor alpha (ER-alpha) signaling pathway using the BG1 cell line - cell viability counter screen (AID 743081).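 Further: compound given together with 17beta-estradiol as the ER stimulus; nearly all actives have a fitted effect of over 45% in size.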 Conditions: BG1Luc4E2 viability, CellTiter-Fluor, 22 h; series mostly up to 70.3 µM.
The target in test [15] is Aromatase (Homo sapiens) (UniProt P11511). Put plainly: qHTS assay to identify aromatase inhibitors (AID 743083). Further: nearly all actives have a fitted effect of over 55% in size. The settings on record: MCF-7 aro ERE, testosterone-driven ERE luciferase, 24 h; series mostly up to 70.3 µM.
Test [16] deals with Androgen receptor (Homo sapiens) (UniProt P10275). Kind of test: qHTS assay to identify small molecule antagonists of the androgen receptor (AR) signaling pathway (AID 743035; active means well fitted inhibition curve with a large enough effect in the signal ratio in the repeat runs, not every such curve was filed as active; inconclusive means weak or mixed curves, or effect the other way; inactive means no such curve, though single readings can be large or run the other way; the % refers to the signal ratio). Conditions: HEK293 AR-UAS-bla, R1881-stimulated, beta-lactamase FRET, 16 h; series mostly up to 58.5 µM. The gist of the method: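 Fluorescence from a beta-lactamase FRET substrate (LiveBLAzer B/G, 2 h, room temperature) measured inhibition of R1881-stimulated signaling in GeneBLAzer AR-UAS-bla HEK293 cells exposed to compound for 16 h at 37C.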

The target is the same in test [17]. Kind of test: qHTS assay to identify small molecule agonists of the androgen receptor (AR) signaling pathway (AID 743036; active means well fitted activation curve with a large enough effect in the signal ratio in the repeat runs, with a control signal flat, not every such curve was filed as active; inconclusive means weak or mixed curves, or effect the other way; inactive means no such curve, though single readings can be large or run the other way; the % refers to the signal ratio). Conditions: HEK293 AR-UAS-bla GripTite, beta-lactamase FRET ratio, 16 h; series mostly up to 62.4 µM. Summed up: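 Screening used 2,000 AR-bla HEK293 cells per well, treated 16 h at 37C with test compounds in DMSO alongside positive and DMSO-only controls; beta-lactamase activity was then read by LiveBLAzer B/G FRET fluorescence after 2 h at room temperature.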

Test [18] has the same target. Put plainly: qHTS assay to identify small molecule agonists of the androgen receptor (AR) signaling pathway using the MDA cell line (AID 743040; further: nearly all actives have a fitted effect of over 20% in size). Conditions: MDA-kb2 AR-luc cells, MMTV luciferase, 16 h; series mostly up to 70.3 µM. The gist of the method:
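Luminescence from ONE-Glo, read after 30 min at room temperature, reflects MMTV-driven luciferase in MDA-kb2 cells (AR- and GR-responsive). Treatment lasted 16 h at 37C, 0% CO2.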

The target is the same in test [19]. Kind of test: qHTS assay to identify small molecule antagonists of the androgen receptor (AR) signaling pathway using the MDA cell line (AID 743042; further: nearly all actives have a fitted effect of over 55% in size). The settings on record: MDA-kb2 AR-luc, MMTV luciferase, R1881 antagonist, 16 h; series mostly up to 70.3 µM. The gist of the method:
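MDA-kb2 cells (human breast carcinoma, stably carrying an MMTV-luciferase reporter responsive to AR and GR) were plated at 3,000 cells/well and preincubated 5 hr at 37C, then given compound plus R1881 agonist for 16 h. ONE-Glo luminescence was read.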

Test [20] can be described thus: qHTS assay for identifying genotoxic compounds that show differential cytotoxicity against isogenic chicken DT40 cell lines with known DNA damage response pathways - Rev3 mutant cell line (AID 743014). Further: nearly all actives have a fitted effect of over 55% in size. Further: potency means the concentration at half of the fitted maximal effect. Conditions: chicken DT40 Rev3-/- viability, CellTiter-Glo, 40 h; series mostly up to 68.4 µM.

Chain of Estrogen receptor (Homo sapiens) (P03372 whole entry, looked up): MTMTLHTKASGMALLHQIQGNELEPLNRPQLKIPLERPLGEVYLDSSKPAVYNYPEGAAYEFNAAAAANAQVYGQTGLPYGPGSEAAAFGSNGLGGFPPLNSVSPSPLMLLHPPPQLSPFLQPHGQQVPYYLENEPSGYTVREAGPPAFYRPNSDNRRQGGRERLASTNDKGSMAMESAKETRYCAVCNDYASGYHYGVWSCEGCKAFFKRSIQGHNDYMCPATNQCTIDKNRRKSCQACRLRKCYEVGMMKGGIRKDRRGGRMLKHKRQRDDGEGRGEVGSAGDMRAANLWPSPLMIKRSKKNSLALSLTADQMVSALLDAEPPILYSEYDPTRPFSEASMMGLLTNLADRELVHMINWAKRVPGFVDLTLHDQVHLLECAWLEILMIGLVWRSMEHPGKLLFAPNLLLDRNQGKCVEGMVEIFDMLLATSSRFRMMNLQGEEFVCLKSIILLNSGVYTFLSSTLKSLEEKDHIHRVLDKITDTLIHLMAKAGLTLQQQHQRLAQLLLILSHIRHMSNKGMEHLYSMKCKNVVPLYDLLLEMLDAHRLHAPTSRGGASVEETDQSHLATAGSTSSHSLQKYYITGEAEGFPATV
Chain of Androgen receptor (Homo sapiens) (P10275 whole entry, looked up): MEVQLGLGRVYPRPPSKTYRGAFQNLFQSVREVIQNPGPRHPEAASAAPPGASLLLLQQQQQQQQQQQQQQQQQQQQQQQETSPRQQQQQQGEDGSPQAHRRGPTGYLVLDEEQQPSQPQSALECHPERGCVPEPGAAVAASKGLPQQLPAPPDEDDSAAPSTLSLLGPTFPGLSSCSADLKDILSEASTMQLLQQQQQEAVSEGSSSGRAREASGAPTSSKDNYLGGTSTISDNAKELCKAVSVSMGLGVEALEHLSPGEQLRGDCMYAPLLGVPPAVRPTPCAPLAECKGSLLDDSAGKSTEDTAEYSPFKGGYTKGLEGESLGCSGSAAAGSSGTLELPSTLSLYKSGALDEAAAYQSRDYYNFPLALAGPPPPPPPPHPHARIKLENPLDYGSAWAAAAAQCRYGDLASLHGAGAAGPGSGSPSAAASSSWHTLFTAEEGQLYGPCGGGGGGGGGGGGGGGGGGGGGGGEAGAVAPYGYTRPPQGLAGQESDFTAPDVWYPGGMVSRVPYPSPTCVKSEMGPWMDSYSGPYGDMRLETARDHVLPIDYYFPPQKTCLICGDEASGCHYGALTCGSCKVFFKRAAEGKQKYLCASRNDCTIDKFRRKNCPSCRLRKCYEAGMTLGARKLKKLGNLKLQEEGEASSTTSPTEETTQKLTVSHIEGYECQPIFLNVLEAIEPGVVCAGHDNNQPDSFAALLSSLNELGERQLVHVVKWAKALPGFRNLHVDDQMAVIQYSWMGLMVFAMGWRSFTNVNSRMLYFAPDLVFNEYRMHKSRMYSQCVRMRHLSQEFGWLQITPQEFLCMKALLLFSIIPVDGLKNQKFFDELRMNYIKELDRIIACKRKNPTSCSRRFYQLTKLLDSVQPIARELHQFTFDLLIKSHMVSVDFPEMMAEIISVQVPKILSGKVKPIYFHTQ
Chain of Aromatase (Homo sapiens) (P11511 whole entry, looked up): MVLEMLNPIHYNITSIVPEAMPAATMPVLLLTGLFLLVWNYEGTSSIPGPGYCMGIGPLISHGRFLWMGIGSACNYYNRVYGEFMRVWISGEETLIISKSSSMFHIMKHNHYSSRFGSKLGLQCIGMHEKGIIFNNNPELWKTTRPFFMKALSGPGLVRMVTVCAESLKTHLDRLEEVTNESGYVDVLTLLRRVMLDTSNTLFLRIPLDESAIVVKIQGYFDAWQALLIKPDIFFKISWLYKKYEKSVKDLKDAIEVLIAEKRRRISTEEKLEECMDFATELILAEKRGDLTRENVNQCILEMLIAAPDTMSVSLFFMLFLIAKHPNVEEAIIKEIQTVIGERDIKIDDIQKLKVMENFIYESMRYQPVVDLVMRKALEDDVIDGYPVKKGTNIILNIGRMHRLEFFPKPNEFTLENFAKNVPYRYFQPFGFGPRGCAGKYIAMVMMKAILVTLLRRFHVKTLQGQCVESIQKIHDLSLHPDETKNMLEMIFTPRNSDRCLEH

For the molecule `CCCNC(C)C(=O)Nc1c(C)csc1C(=O)OC` (stereo not given), the molecule was classed as inactive in test [1], in test [4], in test [8], in [11] and in test [13]. The Potency result in [2], in [3], in test [5], in test [6], in test [7] and in [9] was “inactive” throughout. Further, the Potency entry in [10], in test [12], in test [14] and in test [15] was “inactive” throughout.
Take `OCCN(CCO)c1ccccc1`: the result in test [1], in test [4], in test [17], in test [19], in [8] and in test [11] was inactive. Further, the call in test [13] was inactive. Further, the Potency entry in test [2], in test [3], in [16], in [18], in test [6] and in test [7] was “inactive” throughout. Also, the Potency entry in [9], in [10], in test [14] and in test [15] was “inactive” in each case.
Turning to `CCN1CC(CCN2CCOCC2)C(c2ccccc2)(c2ccccc2)C1=O` (stereo not given), the call in test [1], in test [4] and in [8] was inactive. Also, the Potency result in test [2], in [5], in [6], in test [7], in test [10] and in test [14] was “inactive” in each case. Also, the Potency entry in test [15] is “inactive”.
`CC(=O)N[C@@H](CC(C)C)C(=O)O`: the outcome in [1], in test [4], in [8], in test [11] and in [13] was inactive. In addition, the Potency result in test [2], in [3], in test [5], in [7], in [9] and in [10] was “inactive” in each case. Moreover, the Potency entry in [14] and in test [15] was “inactive” throughout.
For the molecule `Cc1ccccc1C(=O)Nc1ccc(C(=O)N2CCCC(O)c3cc(Cl)ccc32)c(C)c1` (stereo not given), the molecule was called inactive in test [1], in [4] and in test [8]. Besides, the values for the Potency in test [2] and in test [7] were 26.6 µM (active) and 23.7 µM (active), respectively. For the same molecule, the Potency entry in test [5], in test [6] and in test [10] was “inactive” in each case.
As to `O=C(CC(=O)C(F)(F)F)c1ccccc1`, the molecule was called inactive in test [1], in [4], in test [8] and in test [11]. Moreover, the Potency entry in test [2], in [5], in [10] and in test [15] was “inactive” throughout. Moreover, the Potency is 28 µM [inconclusive] (active) in test [9] and 19.6 µM (active) in test [12].
As for `NC1=NCC2c3ccccc3Cc3ccccc3N12` (stereo not given), the result in test [1] and in test [8] was inactive. The Potency in test [2] is 21.1 µM (active); in test [20] it was 26.6 µM (active). The Potency result in test [5], in test [6], in [10], in test [14] and in [15] was “inactive” throughout.
On to `CCCCCCCCCCCCOCCOS(=O)(=O)O`, for which the result in test [1], in [4], in [8], in test [11] and in test [13] was inactive. Further, the Potency entry in test [2], in test [5], in [10], in [14] and in test [15] was “inactive” in each case. In addition, the Potency in test [7] is 68.6 µM (active).
For `O=C(O)[C@@H](O)[C@H](O)[C@H](O)[C@@H](O)C(=O)O`, the outcome in [1], in [4] and in test [8] was inactive. Further, the Potency entry in [2], in [3], in [6], in [7], in test [10] and in [14] was “inactive” each time. The Potency result in test [15] is “inactive”.
As for `C[C@@H]1CN(c2c(F)c(N)c3c(=O)c(C(=O)O)cn(C4CC4)c3c2F)C[C@H](C)N1`, the call in [1], in [4], in [11] and in [13] was inactive. The Potency entry in test [20], in test [3], in [5], in test [6], in test [9] and in test [10] was “inactive” each time. Further, the Potency result in test [12], in [14] and in test [15] was “inactive” each time.
As to `C=CCCCCCCCCO`, the molecule was classed as inactive in test [1], in test [4], in test [8], in test [11] and in [13]. Besides, the Potency result in test [20], in test [3], in [5], in test [7], in test [9] and in test [10] was “inactive” each time. Further, the Potency result in [12], in test [14] and in test [15] was “inactive” each time.
